Data on 38 molecules can be found in PubChem BioAssay (NCI).

Values joined by “and” are separate entries in the source; they are usually repeats but may differ in a detail not shown here. Equal values may be shown once. Compounds without any hit were thinned out: in the full panel of roughly 83,000, 20% have a hit.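 Plates (96-well) were seeded with cells, treated with compound at one concentration, and incubated for 48 hours before percent growth was determined.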 Unmarked numbers belong to inactive results. Active and inactive are the calls of the source. How the source made its calls: active means growth percent below 10; inactive means the rest.

The first test relates to UACC-62 melanoma. Description: NCI-60 one-dose screen, 48 h (100 = growth as untreated, 0 = no growth, -100 = all killed). The note with it: 10 µM unless noted.
On to `CS(=O)(=O)c1ccc(-n2nc(C(=O)NCc3ccccc3)cc2-c2ccc(Cl)cc2)cc1`, for which the growth is 73.9%.

On to `CCCCCCCCc1cccc(CC(=O)Nc2ccc(C)cc2C(=O)O)c1`, for which the growth was 49.4% [25 µM]. `COc1ccc(-c2cc(C(=O)Oc3ccc(C=O)cc3OC)nn2-c2ccc(S(C)(=O)=O)cc2)cc1`: the growth is 88%.

As to `O=C(NN1C(=O)/C(=C/C=C/c2ccc([N+](=O)[O-])o2)SC1=S)c1ccncc1`, the growth is -100% (active). With `COc1ccccc1Nc1nnc(-c2c[nH]c3ccccc23)o1`, the growth is 22.9%.

In the case of `CS(=O)(=O)Nc1cc(-c2ccc3ncnc(N4CCc5cc(F)c(Cl)cc54)c3c2)cnc1Cl`, the growth is -43.2% (active). Same read-out and setting: then `CC(=O)Nc1ccc(S(=O)(=O)Nc2ccc(-c3ccc4c(c3)NC(=O)/C4=C\c3ccc[nH]3)cc2)cc1`, with 68.7%. On the same count and under the same terms, the same measure for `Cc1nn(-c2ccccc2)c2nc(C)n(CC(=O)N/N=C/c3cccc([N+](=O)[O-])c3)c(=O)c12`: 81.3%; for `CCC(=O)c1cc(C(=O)OC)c2ccc3c4ccccc4ccc3n12`: 89.6%; for `Cc1ccc(C(=O)Nc2cc(-n3cnc(F)c3)cc(C(F)(F)F)c2)cc1C#Cc1cnc2cccnn12`: 26%. Still for that read-out and setting: then `O=C(N=Nc1c(O)[nH]c2ccc(Cl)cc12)c1ccc2nc(-c3ccc(Cl)cc3)[nH]c2c1`, with -59% (active); and `COc1cc(C=O)ccc1OC(=O)c1cc(-c2ccc(C)cc2)n(-c2ccc(S(C)(=O)=O)cc2)n1`, with 91.4%.

For the molecule `CC(C)CN1C(=O)/C(=C\C(=O)c2cc3ccccc3oc2=O)c2ccccc21`, the growth is 83.2%. On to `Nc1nc2cc(-c3ccc4ncnc(NCc5ccccc5)c4c3)ccc2o1`, for which the growth was 77.1%. The same measure, in the same setting: the same measure for `Cc1cccc(NCC(=O)N2CCN(c3ncnc4c3cnn4-c3ccccc3)CC2)c1`: 34.6%; for `CCCCCCCCCc1ccc(C(=O)Nc2cc(C)ccc2C(=O)OC)cc1`: 83.7%; for `NC1(c2ccc(-c3ccc4ncnc(NCc5ccccc5)c4c3)cn2)COC1`: 104% and 94%.

Turning to `CCCCNC(=S)Nc1ccc(OCc2nc3ccc(Cl)cc3[nH]2)cc1`, the growth was 29.9%. Still for that read-out and setting: then `CCC1(OC(=O)c2ccccc2SSCCOC(=O)CCCCC2SCC3NC(=O)NC32)C(=O)OCc2c1cc1n(c2=O)Cc2cc3ccccc3nc2-1` (centres undefined), with 17.7%; and `COc1ccc(/C=C/c2nc3ccccc3c(=O)n2CC(=O)Nc2ccccc2)cc1`, with 78.6%. `CC[C@]12C=CCN3CC[C@@]4(c5ccc(OC)cc5N(C)[C@H]4[C@@](O)(C(=O)OC)[C@@H]1OC(=O)CCCC[P+](c1ccc(F)cc1)(c1ccc(F)cc1)c1ccc(F)cc1)[C@@H]32`: the growth is -69.6% (active).

As for `Cc1ccc(C2CC(c3ccc(NC(=O)Nc4ccccc4)cc3)=NN2c2ccc(S(C)(=O)=O)cc2)cc1` (centres undefined), the growth was -80.3% (active). The same measure, in the same setting: the same measure for `CC1=C(C)C(=O)C(NCCN2CCOCC2)=C(Br)C1=O`: 39.4%; for `Cc1nn(-c2ccccc2)c2nc(C)n(CC(=O)N/N=C/c3ccccc3O)c(=O)c12`: 3.15% (active); for `O=C(CSc1nnc(-c2ccc(-c3nc4ccccc4[nH]3)cc2)o1)Nc1ccccc1`: 92.1%. The same measure, in the same setting: the same measure for `Cc1cccc(-c2ccccc2Oc2ccc3nnc(Cl)n3n2)c1`: 96.8%; for `Oc1cncc(-c2ccc3ncnc(N4CCc5cc(F)c(Cl)cc54)c3c2)c1`: 71.8%.

As to `CCOc1ccccc1[C@H]1C(C(=O)c2ccc(Cl)cc2)C2(N[C@@H]1c1ccccc1)C(=O)Nc1ccc(Br)cc12` (some centres undefined), the growth is -46.8% (active). On to `Cc1ccc2c(c1)/C(=C/C(=O)c1cc3ccccc3oc1=O)C(=O)N2`, for which the growth is 49.7%. Same read-out and setting: then `COC(=O)CSC1=C(C)C(=O)C(OC)=C(OC)C1=O`, with 70.5%. Regarding `CCCCCCCCc1ccc(C(=O)Nc2ccc(C)c(OP(=O)(O)O)c2)cc1`, the growth was 90.6%.

The next test has as its system LOX IMVI melanoma. The description is as above. The note with it: 10 µM unless noted.
With `CS(=O)(=O)c1ccc(-n2nc(C(=O)NCc3ccccc3)cc2-c2ccc(Cl)cc2)cc1`, the growth was 89.4%. In the case of `CCCCCCCCc1cccc(CC(=O)Nc2ccc(C)cc2C(=O)O)c1`, the growth was 3.4% [25 µM] (active). For `COc1ccc(-c2cc(C(=O)Oc3ccc(C=O)cc3OC)nn2-c2ccc(S(C)(=O)=O)cc2)cc1`, the growth was 90.1%. `O=C(NN1C(=O)/C(=C/C=C/c2ccc([N+](=O)[O-])o2)SC1=S)c1ccncc1`: the growth is -94% (active). On to `N#Cc1c(-c2ccc(F)cc2)nc(SCc2ccccc2)nc1N1CCNCC1`, for which the growth was -93.6% (active).

Regarding `COc1ccc(/C=C/C(=O)c2ccc(OC)c(S(N)(=O)=O)c2)c(C(F)(F)F)c1`, the growth was -93% (active). Consider `COc1ccccc1Nc1nnc(-c2c[nH]c3ccccc23)o1`, for which the growth is 7.77% (active). As to `COc1ccc2c(c1)N=c1c-2cc2c(O)[nH]c(=S)n2c1=O`, the growth is 32.6%. The same measure, in the same setting: the same measure for `CS(=O)(=O)Nc1cc(-c2ccc3ncnc(N4CCc5cc(F)c(Cl)cc54)c3c2)cnc1Cl`: -29.2% (active); for `CC(=O)Nc1ccc(S(=O)(=O)Nc2ccc(-c3ccc4c(c3)NC(=O)/C4=C\c3ccc[nH]3)cc2)cc1`: 85.2%; for `Cc1nn(-c2ccccc2)c2nc(C)n(CC(=O)N/N=C/c3cccc([N+](=O)[O-])c3)c(=O)c12`: 88.8%. Take `CCC(=O)c1cc(C(=O)OC)c2ccc3c4ccccc4ccc3n12`: the growth is 77.9%. On the same count and under the same terms, then `Cc1ccc(C(=O)Nc2cc(-n3cnc(F)c3)cc(C(F)(F)F)c2)cc1C#Cc1cnc2cccnn12`, with 22%.

In the case of `O=C(N=Nc1c(O)[nH]c2ccc(Cl)cc12)c1ccc2nc(-c3ccc(Cl)cc3)[nH]c2c1`, the growth was -100% (active). Still for that read-out and setting: the same measure for `COc1cc(C=O)ccc1OC(=O)c1cc(-c2ccc(C)cc2)n(-c2ccc(S(C)(=O)=O)cc2)n1`: 98.8%.

For `CC(C)CN1C(=O)/C(=C\C(=O)c2cc3ccccc3oc2=O)c2ccccc21`, the growth is 85.7%.

On to `Nc1nc2cc(-c3ccc4ncnc(NCc5ccccc5)c4c3)ccc2o1`, for which the growth was -86.1% (active).

Take `Cc1cccc(NCC(=O)N2CCN(c3ncnc4c3cnn4-c3ccccc3)CC2)c1`: the growth is 53.8%. On the same count and under the same terms, then `Cn1cc(-c2cc(N)n3nc(-c4c[nH]c5ccccc45)cc3n2)c2cc(F)ccc21`, with -80.7% (active); and `CCCCCCCCCc1ccc(C(=O)Nc2cc(C)ccc2C(=O)OC)cc1`, with 102%; and `NC1(c2ccc(-c3ccc4ncnc(NCc5ccccc5)c4c3)cn2)COC1`, with 99% and 102%. Consider `CCCCNC(=S)Nc1ccc(OCc2nc3ccc(Cl)cc3[nH]2)cc1`, for which the growth is -29.8% (active).

Consider `CCC1(OC(=O)c2ccccc2SSCCOC(=O)CCCCC2SCC3NC(=O)NC32)C(=O)OCc2c1cc1n(c2=O)Cc2cc3ccccc3nc2-1` (centres undefined), for which the growth was 33.9%. `COc1ccc(/C=C/c2nc3ccccc3c(=O)n2CC(=O)Nc2ccccc2)cc1`: the growth was 26.9%. Regarding `CC[C@]12C=CCN3CC[C@@]4(c5ccc(OC)cc5N(C)[C@H]4[C@@](O)(C(=O)OC)[C@@H]1OC(=O)CCCC[P+](c1ccc(F)cc1)(c1ccc(F)cc1)c1ccc(F)cc1)[C@@H]32`, the growth is 25%.

For the molecule `COc1ccccc1NC(=O)N/N=C/c1c[nH]c2ccccc12`, the growth was -51.2% (active). On the same count and under the same terms, the same measure for `Cc1ccc(C2CC(c3ccc(NC(=O)Nc4ccccc4)cc3)=NN2c2ccc(S(C)(=O)=O)cc2)cc1` (centres undefined): -100% (active). On the same count and under the same terms, the same measure for `CC1=C(C)C(=O)C(NCCN2CCOCC2)=C(Br)C1=O`: -28.5% (active); for `CC(=O)C[n+]1cccc2c3ccccc3ccc21`: 99.8%. On to `Cc1nn(-c2ccccc2)c2nc(C)n(CC(=O)N/N=C/c3ccccc3O)c(=O)c12`, for which the growth is 4.1% (active). On the same count and under the same terms, then `O=C(CSc1nnc(-c2ccc(-c3nc4ccccc4[nH]3)cc2)o1)Nc1ccccc1`, with 3.54% (active); and `Cc1cccc(-c2ccccc2Oc2ccc3nnc(Cl)n3n2)c1`, with 93.7%. Still for that read-out and setting: the same measure for `Oc1cncc(-c2ccc3ncnc(N4CCc5cc(F)c(Cl)cc54)c3c2)c1`: 38.8%. The same measure, in the same setting: then `CCOc1ccccc1[C@H]1C(C(=O)c2ccc(Cl)cc2)C2(N[C@@H]1c1ccccc1)C(=O)Nc1ccc(Br)cc12` (some centres undefined), with -100% (active); and `Cc1ccc2c(c1)/C(=C/C(=O)c1cc3ccccc3oc1=O)C(=O)N2`, with 27.4%; and `Cc1ccc(C(=O)C[n+]2cccc3c4ccccc4ccc32)cc1`, with -24.2% (active). Take `COC(=O)CSC1=C(C)C(=O)C(OC)=C(OC)C1=O`: the growth is 83.3%. Same read-out and setting: the same measure for `CCCCCCCCc1ccc(C(=O)Nc2ccc(C)c(OP(=O)(O)O)c2)cc1`: 92.9%.
